HTT aggregate: inhibitors of mutant huntingtin aggregate formation in PC12 cells; Potency, µM (titrated, usually from 46.1 µM), inactives show at the top dose activity change, negative = inhibition, usual class: inhibitors; 220,000 tested, 1.1% active; AID 1688; PC12 HttQ103-GFP aggregates, Acumen cytometry, 40 h; also: potency is read from the fitted curve at half-maximal effect; % is scaled to controls: 0 for no effect and ±100 for the full control effect; nearly all actives have a fitted effect of over 60% in size
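Quantitative HTS on tebufenozide-induced (100 nM) PC12 cells stably expressing polyQ103 Huntingtin exon 1–GFP. Reduction of bright GFP aggregates, detected by laser scanning cytometry after lysis, identified actives across the titration.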
HTT ATP protect: cytoprotection in Huntington HTT-Q103 PC12 cell model; 230,000 tested, 0.14% active; AID 1471; PC12 HTT-Q103 induced, cytoprotection, ATP luminescence, 40 h; Potency, µM (highest dose often 56.4 µM), for inactives: cytoprotection (ATP increase), usual class: activators; also: potency is read from the fitted curve at half-maximal effect; % of control where 0% means no effect; nearly all actives have a fitted effect of over 45% in size
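Stable PC12 Q103-GFP cells in serum-supplemented, phenol red-free DMEM; induction by tebufenozide at 100 nM final; compound dose series; cell viability quantified luminescently from ATP.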
ALDH1A1 block: inhibitors of human aldehyde dehydrogenase 1A1; P00352; Purified ALDH1A1, NADH fluorescence, propionaldehyde substrate; Potency, µM (highest dose often 75.3 µM), without a hit: at the highest dose activity, negative = inhibition, most hits filed as inhibitors; 220,000 tested, 7.3% active; active = well fitted inhibition curve with a large enough effect, not every such curve was filed as active; inconclusive = small, poorly fitted or top-dose-only effect, or another doubt; inactive = no such curve, though single readings can be large or run the other way;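 also: potency is read from the fitted curve at half-maximal effect; plate controls were no enzyme wells and a reference inhibitor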
HPGD block: HPGD (human) dehydrogenase inhibition; P15428; purified HPGD, NADH fluorescence kinetic, PGE2 substrate; 150,000 tested, 4.3% active; Potency, µM, inactives show at the highest dose activity change, negative = inhibition, actives largely listed as inhibitors; active = well fitted inhibition curve with a large enough effect, not every such curve was filed as active; inconclusive = small, poorly fitted or top-dose-only effect, or another doubt; inactive = no such curve, though single readings can be large or run the other way; also: potency is read from the fitted curve at half-maximal effect; % is scaled to controls: 0 for no effect and ±100 for the full control effect
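NADH formation kinetics: reaction with 30 uM PGE2 and 1 mM NAD+ (final), 20 nM enzyme, Tris-HCl pH 8 with Tween 20, after 15 min compound preincubation at room temperature. Fluorescence change, last versus first of five reads.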
JMJD2E inh: blocks human JMJD2E demethylase activity; B2RXH2; JMJD2E catalytic domain, FDH-coupled NADH fluorescence (FDH is formaldehyde dehydrogenase); Potency, µM (series often up to 57.1 µM), for inactives: at the top dose activity change, negative = inhibition, most hits filed as inhibitors; 230,000 tested, 1.6% active; AID 2147; active = well fitted inhibition curve with a large enough effect, not every such curve was filed as active; inconclusive = small, poorly fitted or top-dose-only effect, or another doubt; inactive = no such curve, though single readings can be large or run the other way;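 also: potency is read from the fitted curve at half-maximal effect; 0% = wells with enzyme and -100% = buffer wells without enzyme; nearly all actives have a fitted effect of over 50% in size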
CBFb-RUNX1 inh: blocks binding between human CBF-beta and RUNX1. Q01196+Q13951. AlphaScreen CBFb-His/RUNX1-biotin binding, biochemical. Potency, µM (doses to about 59.8 µM), for the others: at the top dose activity, negative = inhibition, most hits filed as inhibitors. 230,000 tested, under 10 active; also: % of control where 0% means no effect
Target sequence (Q01196 whole entry, looked up): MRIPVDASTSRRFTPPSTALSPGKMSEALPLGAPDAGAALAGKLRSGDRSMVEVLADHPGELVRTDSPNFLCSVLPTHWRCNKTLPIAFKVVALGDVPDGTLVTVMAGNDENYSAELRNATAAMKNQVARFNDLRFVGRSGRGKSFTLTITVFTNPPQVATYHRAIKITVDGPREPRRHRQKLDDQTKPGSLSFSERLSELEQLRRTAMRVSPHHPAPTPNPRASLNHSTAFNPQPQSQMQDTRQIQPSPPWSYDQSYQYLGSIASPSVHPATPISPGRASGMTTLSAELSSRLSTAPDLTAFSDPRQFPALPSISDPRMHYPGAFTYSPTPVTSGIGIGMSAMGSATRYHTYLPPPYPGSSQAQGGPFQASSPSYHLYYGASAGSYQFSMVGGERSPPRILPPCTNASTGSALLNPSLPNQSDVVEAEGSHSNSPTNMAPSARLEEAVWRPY
Target sequence (Q13951 whole entry, looked up): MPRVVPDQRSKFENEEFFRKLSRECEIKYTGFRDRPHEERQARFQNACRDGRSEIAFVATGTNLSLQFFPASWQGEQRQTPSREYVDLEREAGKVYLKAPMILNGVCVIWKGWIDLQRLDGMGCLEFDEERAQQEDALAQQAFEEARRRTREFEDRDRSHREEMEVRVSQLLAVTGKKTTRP
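Bead-based AlphaScreen assay; binding partners His-tagged CBF-beta and biotinylated RUNX1 at 30 nM each. Compound exposure 15 min after a 20-min protein preincubation; bead step 90 min; all steps at room temperature.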
* hit, by the source's call; ? = inconclusive; / = no result given; [ ] = another dose, or the depositor's remark. The list is not random: actives were taken first. Their share in the collection is about 9.8%. Unless noted, calls follow the shape of the dose curve; as a rule, active = well fitted curve in the direction sought with a large enough effect; inconclusive = small, poorly fitted or top-dose-only effect, or another doubt; inactive = no such curve, though single readings can be large; an effect the other way counts as inactive or inconclusive.

SMILES	HTT aggregate	HTT ATP protect	ALDH1A1 block	HPGD block	JMJD2E inh	CBFb-RUNX1 inh
Nc1c(C(=O)NCCc2ccccc2)nnn1Cc1ccc(Br)cc1F	5%	-14%	-5%	/	-8%	1%
CC(C)(C)NC(=O)NC(=O)CN1CCN(c2ccc(O)cc2)CC1	-18%	-33%	22µM*	/	?	-3%
CCCCNC(=O)C1CCC(CNc2c(N3CCC(C)CC3)c(=O)c2=O)CC1 (stereo not given)	-3%[9.22 µM]	8%[10 µM]	/	/	-2%	8%
CCCc1cc2c(-c3ccccc3)cc(=O)oc2cc1OCc1ccc(C(=O)O)o1	-6%	/	?	/	?	-10%
O=C(NC(=S)Nc1ccc2c(c1)OCO2)c1ccc(Cl)cc1	-15%	/	14µM*	-15%	-27%	0%
S=C(c1cn(CCOc2cccc3ccccc23)c2ccccc12)N1CCCC1	?	/	28µM*	-11%	3%	-17%
COc1ccc(S(=O)(=O)N(C)c2ccc(C(=O)NCCC(C)C)cc2)cc1	-7%	-17%	-16%	2µM*	6%	-11%
CN1CCc2c(sc(/N=C/c3ccco3)c2C(N)=O)C1	-4%	-25%	?	/	?	-27%
CSc1ccc(-c2nnn(Cc3ccc(C)cc3)n2)cc1	-14%	3%	2%	-12%	-9%	28%
CCc1ccccc1NC(=O)CN(C)C(=O)Cn1cc(C(F)(F)F)cc(Cl)c1=O	2%	/	-1%	/	0%	10%
CC(=O)N(c1ccc2oc(=O)sc2c1)S(=O)(=O)c1cccs1	?	?	-12%	-23%	3%	-8%
CC(C)C1N(C(N)=S)N=CC1(C)C (stereo not given)	14%[9.22 µM]	17%[10 µM]	/	/	1%	1%
O=C(CN1CCc2ccccc2C1)c1cccs1	-9%	5%	7.9µM*	-22%	?	4%
COc1cc(OC)nc(-n2ncc(Br)c(Br)c2=O)n1	4.5µM*	/	10µM*	-1%	-2%	2%
CC(=O)NC1=NN(c2ccccc2)C(=O)C1	0%	14%	2%	-9%	13%	-2%
CCN(CC)C(=O)C1CCCN(Cc2ccccc2C(F)(F)F)C1 (stereo not given)	9%	18%[10 µM]	3.5µM*	-13%	?	17%
COc1cc(OC)c(OC)cc1NC(=O)CC1COc2ccccc2O1 (stereo not given)	2%	4%[10 µM]	3.5µM*	-9%	9%	3%
O=C(c1ccccc1)c1nc2ccccc2[nH]c1=O	?	-26%	3%	25µM*	7%	3%
CC(C)(C)n1nnnc1CN1CCN(C2CCCC2)CC1	-17%	10%[10 µM]	2%	-4%	2%	11%
CCN(CC)C(=O)CSc1nc2c(sc(=S)n2-c2ccccc2)c(=O)n1Cc1ccco1	2%[9.22 µM]	-32%	10µM*	32µM*	-10%	-16%
Cc1cc(C)nc(NC(=NCCc2c[nH]c3ccccc23)NC(=O)C(C)(C)C)n1	5%[9.22 µM]	-8%[10 µM]	/	/	-7%	2%
Cc1ccc(/C=C2\SC(=S)N(/N=C/c3cc([N+](=O)[O-])ccc3O)C2=O)o1	-22%	-3%	7.1µM*	/	5%	1%
C=C[C@]1(C)C[C@H](OC(=O)CO)[C@]2(C)C3C(=O)CC[C@]3(CC[C@H]2C)[C@H](C)[C@H]1O (stereo not given in full)	/	5%[10 µM]	-3%[13.5 µM]	-5%	/	/
COCCSc1nnc(NC(=O)Cc2ccccc2OC)s1	-1%	16%	22µM*	-16%	2%	6%
COc1cc(/C=C2\SC(=O)N(Cc3ccc(F)cc3)C2=O)cc([N+](=O)[O-])c1O	-3%[9.22 µM]	2%[10 µM]	0.71µM*	/	-12%	-22%
SMILES	HTT aggregate	HTT ATP protect	ALDH1A1 block	HPGD block	JMJD2E inh	CBFb-RUNX1 inh
CC(C1CCN(Cc2nc(C3CC3)no2)CC1)N1CCOCC1 (stereo not given)	-4%[9.22 µM]	-20%[10 µM]	10%	/	-9%	1%
CC(=O)Nc1ccccc1-c1nnc(SCc2ccccc2Cl)[nH]c1=O	-4%	-12%	-3%	16µM*	-2%	3%
CCOc1cc(/C=N/NC(=O)c2cccnc2)ccc1OC(=O)c1ccco1	-18%	-4%	14%	/	6%	-4%
CCCCc1cc2c(cn1)=C(OC(=O)c1cnc3ccccc3n1)C(C)(OC(=O)CC)C(=O)C=2 (stereo not given)	4%[9.22 µM]	-5%[10 µM]	3.2µM*	-8%	-6%[11.4 µM]	4%[13.1 µM]
C/C(=N\Nc1ccc(F)cc1F)c1ccc(Br)s1	-17%	?	13µM*	/	-3%	2%
COc1cccc(-c2csc(N3CCN(C(=O)C4CCCCC4)CC3)n2)c1	-6%	-4%	13µM*	-5%	-4%	-4%
COc1cc(C(=O)OCc2cc3ccccc3[nH]c2=O)cc(OC)c1OC	14%	-15%[0.074 µM]	0%	-26%	4%	2%
CCCCCCN(C(=O)CCCCCN1C(=O)NC(c2ccc3ccccc3c2)C(C(=O)OCc2ccccc2)=C1C)C(C(=O)NCCCC)c1ccc(OCC(=O)OC)c(C(=O)OC)c1 (stereo not given)	/	-8%	-8%	-12%	-11%	12%
COc1ccccc1CNC(=O)c1ccc(-c2ccccc2C(F)(F)F)o1	-19%	/	-13%	-12%	?	3%
CCN(CC)S(=O)(=O)c1ccc(C(=O)Nc2ccc3c(c2)OCCO3)cc1	-4%	0%	13µM*	-10%	0%	-1%
CC(C)(C)c1ccc(-c2noc(CCC(=O)NCC3CCCO3)n2)cc1 (stereo not given)	?	-110%	-7%	13µM*	3%	-2%
Cc1ccc(Sc2c(C=O)c3ccccc3n2C)cc1	10µM*	-3%[10 µM]	-11%	-15%	3%	27%
CCN1c2ccccc2NC2C1C(C(C)=O)C(=O)N2c1ccc(Cl)cc1 (stereo not given)	?	-49%	14µM*	-13%	?	-15%
CCOC(=O)OCC1OC(C#Cc2ccc(Br)cc2)C=CC1OC(=O)OCC (stereo not given)	/	-11%[10 µM]	-19%[13.5 µM]	/	/	12%[13.1 µM]
CC(=O)/C=C/c1ccccc1O	-2%	30%[10 µM]	4%	/	-13%	4%
CN(C)c1nc(Oc2ccc(=O)n(-c3ccccc3)n2)nc(N2CCOCC2)n1	-13%	1%	0%	-2%	-1%	3%
CN1CCc2cccc3c2C1Cc1ccc(O)c(O)c1-3 (stereo not given)	/	/	?	5µM*	?	-6%
CCCC(=O)Nc1ccc(Sc2ccc([N+](=O)[O-])cc2)cc1	?	21%[10 µM]	-15%	18µM*	0%	0%

From PubChem
